Structures are written as SMILES. Out of some 280,000 compounds screened, about 2,600 (0.93%) were called active. A call without a number means that no potency is given here. Another 8% or so got no clear call; they are omitted. The call rests on the fitted dose curve; in most records, active means well fitted curve in the direction sought with a large enough effect; inconclusive means small, poorly fitted or top-dose-only effect; inactive means flat fitted curve, though single readings scatter. Many of the other results were omitted from the sample, so actives are more common in it than they were.
Potency means the concentration at half of the fitted maximal effect; tags describe the fitted curve by direction and shape or compound fluorescence and quenching.

The nature of this test: Counterscreen qHTS for Inhibitors of Tau Fibril Formation, Fluorescence Polarization. Further: nearly all actives have a fitted effect of over 55% in size. The settings on record: tau K18 P301L Alexa594 fluorescence, heparin fibrillization; series mostly up to 57.7 µM. The gist of the method:
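Human tau K18 P301L (15 uM unlabeled, 0.24 uM Alexa 594-labeled) in 100 mM sodium acetate pH 7 with 20 uM heparin, 6 hr at 37 C. ThT 30 uM added, 1 hr ambient; Alexa 594 FP and total fluorescence read at 555/632 nm.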
For orientation: A counterscreen serves to expose hits that act by an unwanted route or on another target.
On to `Cc1ccc(Oc2cc(NC(=O)CCCn3nc(C)c([N+](=O)[O-])c3C)cc([N+](=O)[O-])c2)cc1`, for which the Potency was 4.47 µM [quencher] (active).
As for `CCC(=O)Nc1c(C(=O)N2CCN(c3ccc(F)cc3)CC2)oc2ccccc12`, the entry is “inactive”; as for `N#C/C(=C/c1ccc(-c2ccccc2[N+](=O)[O-])o1)C(=O)NCCN1CCCCC1`, “inactive”.
The result for `CCn1c(-c2cc(OC)ccc2OC)csc1=Nc1c(C)n(C)n(-c2ccccc2)c1=O` reads “inactive”.
As for `CCN1CCN(C(=O)c2cc3cc4ccc(OC)cc4nc3s2)CC1`, the entry is “inactive”.
As to `Cc1nnc(SCC(=O)NCc2ccccc2Cl)c2nn(-c3ccccc3)c(C)c12`, the Potency result was “inactive”.
As for `CCCN1CN=C(NS(=O)(=O)c2ccc(NC(C)=O)cc2)NC1`, the entry is “inactive”; as for `COc1cccc(NC(=S)N(CCc2c(C)[nH]c3ccccc23)Cc2ccco2)c1`, 12.6 µM [quencher] (active); as for `O=C(O)C1CCN(c2ccc([N+](=O)[O-])cc2[N+](=O)[O-])CC1`, “inactive”.
The result for `CCn1c(CN2CCC(C)CC2)nc2cc(NC(=O)c3ccccc3[N+](=O)[O-])ccc21` reads “inactive”; that for `COc1ccccc1CNC(=O)c1ccc(-n2c(C)cc3c2CCCC3)cc1`, “inactive”.
As for `COc1ccc(NC(=O)CCN2C(=O)/C(=C/c3ccc4c(c3)OCO4)SC2=S)cc1`, the entry is “inactive”; as for `Cc1ccc2nc(-c3ccc(O)cc3)c(Nc3ccc4c(c3)OCO4)n2c1`, 17.8 µM [quencher] (active); as for `CCOc1ccc(N(CC)C(=O)c2noc3c2COc2ccc(C)cc2-3)cc1`, “inactive”.
In the case of `NC(=O)c1ccc(NC(=O)COC(=O)c2c3c(nc4ccccc24)/C(=C\c2ccc4c(c2)OCO4)CCC3)cc1`, the Potency was 8.91 µM [quencher] (active).
Regarding `COc1ccc(OC)c(NC(=O)CCN2CCC(C)CC2)c1`, the Potency entry was “inactive”.
As for `CN1CCN(c2ccc(S(=O)(=O)Nc3ccccc3)cc2[N+](=O)[O-])CC1`, the entry is “inactive”; as for `O=[N+]([O-])c1ccc(N2CCN(c3ccc(O)cc3)CC2)c(Cl)c1`, 14.1 µM [quencher] (active).
On to `CCc1cnc2c(c1SCC(=O)c1ccccc1)c(=O)n(C)c(=O)n2C`, for which the Potency entry is “inactive”.
The result for `CCOc1ccc(-n2c(SCC(=O)NCc3ccccc3)nc3n[nH]c(C)c3c2=N)cc1` reads “inactive”.
As for `Cc1ccccc1CNC(=O)c1cccc(NC(=O)c2nsc3ccccc23)c1`, the entry is “inactive”.
As for `Oc1ccc(/C=N/N(Cc2ccccc2)c2ccccc2)cc1`, the figure is 15.8 µM [quencher] (active); as for `Cc1cc(NC(=O)c2cccc(Cl)c2)ccc1-c1cc2ccccc2oc1=O`, “inactive”.
Take `CCOC(=O)c1ccc(NC(=O)CCS(=O)(=O)c2ccc(C)cc2)cc1`: the Potency result was “inactive”.
For `CC(C)(C)c1ccc(C(=O)NCCC(=O)NCc2ccco2)cc1`, the Potency was 14.1 µM [quencher] (active).
As for `CCc1ccc(C2C(C(=O)Nc3ccccc3)=C(C)Nc3c(C(=O)Nc4ccc(C)cc4)cnn32)cc1` (stereo not drawn), the entry is “inactive”.
As for `CCOC(=O)Cn1c(=O)n(C2CCCCC2)c2nc(-c3cccc(OC)c3)nc(C(N)=O)c21`, the entry is “inactive”.
On to `COc1ccc2nc(Nc3nc(-c4ccncc4)cs3)sc2c1`, for which the Potency was 17.8 µM [quencher] (active).
`CCCCNC(=O)CCNC(=O)c1ccc(C(C)(C)C)cc1`: the Potency result is “inactive”.
As for `Cn1c(SCC(=O)N2CCCc3ccccc32)ncc(C(=O)Nc2ccc(F)cc2)c1=O`, the entry is “inactive”; as for `Cc1ccc(Nc2nc(-c3ccc(O)cc3O)cs2)nc1`, 8.91 µM [quencher] (active); as for `CCOC(=O)c1c(C)oc2nc(C)nc(N3CCN(c4ccc(OC)cc4)CC3)c12`, “inactive”.
Consider `COC(=O)c1sccc1S(=O)(=O)N(CC(=O)Nc1ccc(C)c(F)c1)c1ccc(C)c(C)c1`, for which the Potency result was “inactive”.
The result for `Cc1ccc(S(=O)(=O)Nc2nc3ccccc3s2)cc1[N+](=O)[O-]` reads “inactive”.
The result for `CCOC(=O)N1CCN(CCC(=O)Nc2cc(OC)ccc2OC)CC1` reads “inactive”.
As for `CC(C)(C)OC(=O)N1CCC(c2c(C(=O)N3CCN(c4cccc(Cl)c4)CC3)cnn2-c2cccc(Cl)c2)CC1`, the entry is “inactive”; as for `CCOC(=O)c1c(NC(C)=O)c2c3c(sc2n1Cc1c(C)cc(C)cc1C)CCCC3`, “inactive”.
Consider `COc1ccc2c(C)c(CCC(=O)NCc3ccc(OC)c(OC)c3)c(=O)oc2c1`, for which the Potency result was “inactive”.
The result for `CC(=O)NCCc1nc2cc(NC(=O)c3ccccc3)ccc2n1C` reads “inactive”; that for `CCOC(=O)c1cccc(NC(=O)Cn2cnc3nc4c(cc3c2=O)CCCC4)c1`, “inactive”; that for `CCc1ccc(NC(=O)c2sc3nc4c(cc3c2N)CN(CC)CC4)cc1`, 20 µM [quencher] (active).
As for `COc1cccc(/C=N/NC(=O)c2[nH]nc3c2CCc2ccccc2-3)c1O`, the entry is “inactive”; as for `Cc1ccc(Nc2c3c(nc4ccccc24)CCC3)cc1`, “inactive”.
In the case of `Cn1c(=O)c2c(nc(N/N=C/c3cccs3)n2Cc2ccc(Br)cc2)n(C)c1=O`, the Potency was 14.1 µM [quencher] (active).
The result for `Cc1cccc(C2CC(=O)Oc3c2c(=O)n(C)c2ccccc32)c1` (stereo not drawn) reads “inactive”.
The result for `Cc1cccc(NC(=O)c2ccc3nc(C(C)C)oc3c2)c1C` reads “inactive”; that for `Cc1ccc(-c2csc(-c3c[nH]c4ccccc34)n2)cc1`, 7.08 µM [quencher] (active); that for `CCNC(=O)N1c2ccccc2Sc2ccccc21`, “inactive”.
Regarding `O=C1CN(C(=O)Nc2ccccc2C(F)(F)F)C(c2ccccc2)c2c(sc3c2CCCC3)N1` (stereo not drawn), the Potency result was “inactive”.
The result for `CCOC(=O)C1=C(C)NC(=O)NC1c1ccccc1` (stereo not drawn) reads “inactive”.
As for `Cc1ccc(CN2CCc3nc(N4CCN(C)CC4)ncc3C2)cc1`, the entry is “inactive”; as for `CCC(=O)N1CCc2cc(CNS(=O)(=O)c3ccc(Br)s3)ccc21`, “inactive”; as for `COc1ccc(-c2csc(NC(=O)CCCc3cccs3)n2)cc1`, “inactive”.
As for `CNC(=O)c1ccc2nc(NC(C)=O)sc2c1`, the entry is “inactive”; as for `COc1ccc(C)cc1-n1c(-c2ccc(C)cc2)cc2c1CC(C)(C)CC2=O`, “inactive”; as for `COc1ccc(S(=O)(=O)NC(C)C(=O)Nc2cccc([N+](=O)[O-])c2)cc1` (stereo not drawn), “inactive”.
As to `Cc1cccc(OCCSc2nc3ccccc3n2CC(=O)N2CCCCC2)c1C`, the Potency result is “inactive”.
Regarding `NC(=S)N/N=C/c1ccc([N+](=O)[O-])cc1`, the Potency result was “inactive”.
The result for `Cc1cc(NS(=O)(=O)c2ccc3oc(=O)c4ncn(C)c4c3c2)ccc1Br` reads “inactive”.
As for `CCOc1ccc(NC(=O)c2ncoc2-c2ccco2)cc1`, the entry is “inactive”.
As for `COc1ccccc1Oc1nc(-c2cccnc2)nc2ccccc12`, the entry is “inactive”.
Consider `O=C(CSc1nc(-c2cccc(F)c2)[nH]c1-c1ccccc1)Nc1ccc2c(c1)OCO2`, for which the Potency was 8.91 µM [quencher] (active).
With `Cc1ccc2nc(/C(C#N)=C/c3ccc(-c4ccc(C(=O)OC(C)C)cc4)o3)[nH]c2c1`, the Potency result was “inactive”.
As for `CC(Nc1oc(-c2ccccc2)nc1-c1ccccc1)c1ccccc1` (stereo not drawn), the entry is “inactive”.
The result for `CC(C)(C)c1ccc(NC(=O)NCc2ccco2)cc1` reads “inactive”; that for `CCCn1c2ccccc2c2cnn(CC(=O)N(CC)c3cc(C)ccc3C)c(=O)c21`, “inactive”; that for `CN(C)c1ccc(C(CNC(=O)c2ccc(F)cc2)c2c[nH]c3ccccc23)cc1` (stereo not drawn), 25.1 µM [quencher] (active).
The result for `CN(C)CCCn1c(-c2ccc(Cl)cc2)csc1=Nc1ccccc1` reads “inactive”; that for `CC(=O)Nc1nc(C)c(-c2csc(Nc3ccc(S(N)(=O)=O)cc3)n2)s1`, “inactive”.
With `O=C(CN1CCN(c2ccc(O)cc2)CC1)Nc1cc(S(=O)(=O)N2CCOCC2)ccc1Cl`, the Potency entry is “inactive”.
The result for `CCN(CC)c1ccc2oc(=O)c(C)nc2c1` reads 12.6 µM [quencher] (active).
As for `Cn1c(=O)c2c(nc(SCC(=O)Nc3ccc(F)cc3)n2Cc2ccccc2)n(C)c1=O`, the entry is “inactive”.
As for `CCCCn1c(CNC(=O)C23CC4CC(CC(C4)C2)C3)nnc1SCC(=O)Nc1ccc(C)cc1`, the entry is “inactive”; as for `CN(c1ccccc1)c1nc(N)c([N+](=O)[O-])c(NCc2ccco2)n1`, “inactive”; as for `COc1ccccc1-c1c(C)nn2c(C)c(C(C)=O)cnc12`, “inactive”.
For the compound `COc1cccc(CNC(=O)Cc2csc3nc(-c4ccccc4)cn23)c1`, the Potency result was “inactive”.
As for `O=C(O)c1ccc2c(c1)N(Cc1ccc(F)cc1)C(=O)c1ccccc1S2=O` (stereo not drawn), the entry is “inactive”; as for `CCc1nnc(NC(=O)C2CCCN2S(=O)(=O)c2ccccc2)s1` (stereo not drawn), “inactive”; as for `CCN1CCN(c2nc(Nc3cc(OC)ccc3OC)nc(Nc3cc(OC)ccc3OC)n2)CC1`, 28.2 µM [quencher] (active).
The result for `CC(=O)Nc1ccc(Nc2c3ccccc3nc3ccccc23)cc1` reads “inactive”.
The result for `COc1ccc(Nc2ncnc3ccc(OC)cc23)cc1` reads “inactive”; that for `Cc1ccc(NC(=O)c2cc(-c3ccc(C)o3)nc3ccccc23)nc1`, “inactive”; that for `COc1ccccc1/C=C/c1nc(C#N)c(NC(C)c2ccccc2)o1` (stereo not drawn), 11.2 µM [quencher] (active).
`COc1ccccc1Nc1c2c(nc3ccc(NC(=O)/C=C/c4cc(OC)c(OC)c(OC)c4)cc13)CCCC2`: the Potency is 10 µM [quencher] (active).
As for `O=[N+]([O-])c1ccccc1NCc1ccc(Cl)cc1`, the entry is “inactive”; as for `Cc1cc(C)c2oc(-c3cccc(NC(=O)c4cccc(F)c4)c3C)nc2c1`, “inactive”; as for `COc1ccc(NC(=O)CSc2nccn2C2CCCC2)cc1OC`, “inactive”.
As for `COc1cc(OC)c2c(-c3cccc(-c4cccc(N)c4)c3)cc(=O)oc2c1`, the figure is 11.2 µM [quencher] (active); as for `Cc1nc2c(-c3ccccc3)c(C)nn2c(C)c1CCC(=O)NCCc1ccccc1`, “inactive”.
As for `CSc1nc(-c2ccccc2)nc(C(Cl)Cl)n1`, the entry is “inactive”; as for `O=C(Nc1ccccc1)Nc1nc2ccccc2s1`, “inactive”.
On to `COc1ccc(NC(=O)C(=O)NCC(=O)Nc2cccc(C(F)(F)F)c2)cc1`, for which the Potency result was “inactive”.
The result for `CCC(=O)Nc1cccc(C(=O)OCc2cc(=O)n3nc(CC)sc3n2)c1` reads “inactive”.
The result for `O=C(Nc1ccc2ccccc2c1)Nc1ccc2snnc2c1` reads 4.47 µM [quencher] (active).
Regarding `COC(=O)c1ccc(NC(=O)c2cnn(-c3ccc(Cl)cc3)c2C2CCN(C(=O)OC(C)(C)C)CC2)cc1`, the Potency entry was “inactive”.
As for `COCCNC(=O)Nc1ccc2nc(-c3ccco3)c(-c3ccco3)nc2c1`, the figure is 8.91 µM [quencher] (active); as for `COc1ccc(/C=C/C(=O)Nc2ccc3c(c2)OCCO3)cc1OC`, “inactive”.
As for `Cc1ccc(Oc2c(C(F)(F)F)oc3c(CN4CCCCC4)c(O)ccc3c2=O)cc1`, the entry is “inactive”.

The record behind these values is PubChem BioAssay AID1463 (National Center for Advancing Translational Sciences (NCATS), 2008).
